Compound activity deposited in PubChem BioAssay by National Center for Advancing Translational Sciences (NCATS).
hNpr1 antagonist: blocks ANP-stimulated signaling of human Npr1 receptor; Potency, µM (series often up to 46.3 µM), usual class: inhibitors; AID 1347048; 1.6% of 76,000 active; HEK293 hNpr1 GloSensor cGMP, ANP-stimulated luminescence; calls by dose curve; also: nearly all actives have a fitted effect of over 60% in size
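HEK293 cells stably expressing human Npr1 and cGMP GloSensor pGS-40F, loaded 2 h with 2% GloSensor reagent, given compound 30 min at room temperature. Luminescence read before and 20 min after 0.1 nM hNppA.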
Luciferase inh: Photinus pyralis luciferase inhibition; P08659; 2.5% of 76,000 active; AID 1347043; Potency, µM (series often up to 115 µM), actives largely listed as inhibitors; purified P. pyralis luciferase, luminescence, biochemical; also: nearly all actives have a fitted effect of over 65% in size
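Inhibitors were tested against purified firefly luciferase in a biochemical, low-substrate format (both substrates at 10uM) and luminescence measured with a CCD imager.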
NIH3T3 tox: kills NIH 3T3 cells | NIH 3T3 viability, CellTiter-Glo ATP luminescence, 48-72 h | Potency, µM (titrated, usually from 96.7 µM), actives largely listed as inhibitors | 4.3% of 94,000 active | AID 1345082; also: nearly all actives have a fitted effect of over 55% in size
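Cytotoxicity is measured as loss of cellular ATP: NIH 3T3 cells (400/well) are exposed to compound for 48 or 72 hr at 37 °C, then CellTiter-Glo luminescence is imaged after 10 min at room temperature.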
HEK cytotox: cytotoxic compounds in HEK 293 cells; Potency, µM (top dose mostly 115 µM), usual class: inhibitors; HEK 293 viability, ATP luminescence (CellTiter-Glo), 48-72 h; 6.6% of 94,000 active; also: nearly all actives have a fitted effect of over 60% in size
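Luminescence from cellular ATP, measured with CellTiter-Glo, indicates HEK 293 viability. Cells plated at 250 cells/well are treated with compound for 48 or 72 hr at 37 degree Celsius before reagent addition.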
GPT2 inhibitor: inhibitors of human GPT2 alanine aminotransferase. Recombinant GPT2, coupled pyruvate oxidase/HRP Amplex Red fluorescence. 0.25% of 100,000 active. Potency, µM (highest dose often 57.7 µM), actives largely listed as inhibitors. Q8TD30; also: nearly all actives have a fitted effect of over 60% in size
Target sequence (Q8TD30 whole entry, looked up): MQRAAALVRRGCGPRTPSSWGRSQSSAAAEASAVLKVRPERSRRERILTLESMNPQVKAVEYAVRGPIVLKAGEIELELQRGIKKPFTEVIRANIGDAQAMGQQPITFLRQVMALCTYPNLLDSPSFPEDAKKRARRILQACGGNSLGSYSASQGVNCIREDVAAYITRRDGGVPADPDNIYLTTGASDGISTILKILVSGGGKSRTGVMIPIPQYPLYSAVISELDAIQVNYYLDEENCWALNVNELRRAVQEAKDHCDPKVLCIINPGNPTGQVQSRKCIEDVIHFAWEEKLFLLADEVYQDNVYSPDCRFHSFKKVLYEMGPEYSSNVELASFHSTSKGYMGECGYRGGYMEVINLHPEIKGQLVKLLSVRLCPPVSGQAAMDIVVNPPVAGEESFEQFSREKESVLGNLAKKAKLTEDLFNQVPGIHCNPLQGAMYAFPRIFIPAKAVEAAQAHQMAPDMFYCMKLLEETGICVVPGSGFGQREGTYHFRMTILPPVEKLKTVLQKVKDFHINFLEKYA
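Fluorescence of coupled pyruvate oxidase/HRP/Amplex Red system (50uM Amplex, 30 min, dark) reports pyruvate formed by GPT2. Enzyme reaction: 10ng/uL GPT2, 2mM L-alanine, 250uM a-KG, 30 min room temperature, pH 7.5; 50uM AOA control.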
Large screens that a line does not name were inactive. Shown are actives, neighbours in structure and some others; about 10% of the full set was active somewhere. Unless noted, calls follow the shape of the dose curve; as a rule, active = well fitted curve in the direction sought with a large enough effect; inconclusive = small, poorly fitted or top-dose-only effect, or another doubt; inactive = no such curve, though single readings can be large; an effect the other way counts as inactive or inconclusive.

CN(C)c1ccc(C(=O)N2CCCN(c3cc(-c4ccc(Cl)cc4)[nH]n3)CC2)cc1	hNpr1 antagonist inconclusive, NIH3T3 tox inconclusive, HEK cytotox inconclusive
Cn1ncc(CN2CCc3nc(-c4ccc(F)cc4F)[nH]c3C2)c1C1CC1	HEK cytotox inconclusive
COc1ccnc(-c2nnc3ccc(N(C)Cc4ccccc4)nn23)c1	NIH3T3 tox inconclusive, HEK cytotox 56µM
CCn1nc(-c2cccc(-c3ccnn3C)c2)nc1N(C)C	HEK cytotox 79µM
COc1cccc([S+](=O)([O-])N2CCN(C(=O)c3nc4cccnc4n(CC(C)C)c3=O)CC2)c1	none (no result: hNpr1 antagonist, Luciferase inh)
CN1CCC(OC2CCN(C(=O)c3ccccc3)CC2)CC1	none
CC1(C(=O)NCC2CC2)CCc2cnc(Nc3ccccc3)nc21 (stereo not given)	NIH3T3 tox inconclusive, HEK cytotox 100µM
COc1ccc(-c2ccc(C(=O)N3CCN(C(=O)c4ccc(C(F)(F)F)cc4)CC3)cc2)nn1	none (no result: hNpr1 antagonist, Luciferase inh, GPT2 inhibitor)
COc1ccccc1Nc1cnc2ccc(-c3ccc(F)cc3)nn12	NIH3T3 tox inconclusive, HEK cytotox 71µM
CCOc1ccc(CC(=O)N2CCC3(CC2)CC(O)CCO3)cc1 (stereo not given)	none
O=C(NCCc1ccc(Cl)cc1)C1CCCN(c2nccc(Nc3ccccc3F)n2)C1 (stereo not given)	NIH3T3 tox 25µM, HEK cytotox 22µM (no result: hNpr1 antagonist, Luciferase inh)
O=C(c1nnn2cc(-c3ccccc3)[nH]c(=O)c12)N1CCN(C2CCCCC2)CC1	none
COc1ccc(NC(=O)N2CCC(Oc3ccc(-c4noc(C5CC5)n4)cc3)C2)cc1 (stereo not given)	hNpr1 antagonist inconclusive, Luciferase inh inconclusive, HEK cytotox inconclusive
C[S+](=O)([O-])N1C[C@H](C(=O)Nc2cccc(Cl)c2)C[C@@H]1c1ccc(F)cc1	NIH3T3 tox inconclusive, HEK cytotox inconclusive
O=C(C1CCCC1)N1CC2(CCN(Cc3ccccn3)C2)Cc2ccccc21 (stereo not given)	NIH3T3 tox inconclusive, HEK cytotox inconclusive (no result: hNpr1 antagonist, Luciferase inh)
CNC(=O)c1ccc(-c2ccc(OC)nn2)cc1Cl	none (no result: hNpr1 antagonist, Luciferase inh, GPT2 inhibitor)
Cc1ccc(CNC(=O)N[C@@H]2CN(Cc3cccnc3)C[C@H]2CN(C)C)cc1	none
COCCN1CCNc2nc(COc3ccc(Oc4ccccc4)cc3)n(Cc3ccccc3)c2C1=O	NIH3T3 tox 45µM, HEK cytotox inconclusive
Cc1ccc(NC(=O)Cn2ccn3nc4c(c3c2=O)CCCCC4)c(C)c1	Luciferase inh inconclusive
Cc1noc(C)c1-c1cnc(Nc2ccc(F)c(Cl)c2)c2c1CCO2	hNpr1 antagonist inconclusive, Luciferase inh 14.1µM, NIH3T3 tox inconclusive, HEK cytotox 70.8µM
COCCNc1cc(-c2ccc(Cl)cc2)nc2c(C)noc12	NIH3T3 tox inconclusive, HEK cytotox inconclusive
COC(=O)CNC(=O)c1cn2cc(-c3ccc(C)cc3)sc2n1	HEK cytotox inconclusive, GPT2 inhibitor inconclusive (no result: hNpr1 antagonist, Luciferase inh)
COc1ccc(-c2cc(N3CCCC(NC(=O)CCc4ccccc4OC)C3)n[nH]2)cc1 (stereo not given)	NIH3T3 tox inconclusive, HEK cytotox 40µM
CN(Cc1cccn1C)S(C)(=O)=O	none
O=C(Cc1c[nH]c2ncc(-c3ccccc3)cc12)Nc1ccc(Cl)cc1	hNpr1 antagonist inconclusive, NIH3T3 tox inconclusive, HEK cytotox inconclusive
CCC1=C(C(=O)OC)C(c2ccccc2Cl)N2C(CC(=O)NCC3CC3)=CSC2=N1 (stereo not given)	hNpr1 antagonist inconclusive, HEK cytotox inconclusive, GPT2 inhibitor inconclusive
COc1ccc2nc([C@H]3CCN(C(C)C)C3)[nH]c2c1	hNpr1 antagonist inconclusive, Luciferase inh 22µM
CN1c2cc(C(=O)Nc3cccc(OC(F)(F)F)c3)ccc2C(=O)N2CCCC21 (stereo not given)	NIH3T3 tox 35µM, HEK cytotox inconclusive
COc1cccc(OC)c1CN1CC(O)CN(C(=O)OCC(C)C)CC1=O (stereo not given)	HEK cytotox inconclusive (no result: hNpr1 antagonist, Luciferase inh, GPT2 inhibitor)
Cc1ccc(Nc2ccnc(N3CCC(NC(=O)c4ccccc4C)CC3)n2)cc1	NIH3T3 tox 25µM, HEK cytotox 35µM (no result: hNpr1 antagonist, Luciferase inh)
CCc1nc2c(c(-c3ccc(Cl)cc3)n1)CN(Cc1ccc(OC(F)(F)F)cc1)CC2	NIH3T3 tox 25.1µM, HEK cytotox inconclusive
Cc1ccccc1C(=O)N1CCN(c2ccc3nnc(-c4ccccc4)n3n2)CC1	NIH3T3 tox inconclusive (no result: hNpr1 antagonist, Luciferase inh, GPT2 inhibitor)
CCOc1nccn2c(-c3ccc(CNc4ccc(OC)nc4)cc3)cnc12	Luciferase inh 22µM, NIH3T3 tox inconclusive, HEK cytotox inconclusive, GPT2 inhibitor inconclusive
O=C1[C@@H]2C[C@@H](CN2CC2CC2)Oc2ccccc2N1Cc1cccnc1	HEK cytotox inconclusive
Cc1nnc2ccc(N3CCCC(NC(=O)c4ccc(F)cc4)C3)nn12 (stereo not given)	NIH3T3 tox inconclusive (no result: hNpr1 antagonist, Luciferase inh, GPT2 inhibitor)
O=C1CC(c2noc(-c3ccco3)n2)CN1C1CCCCC1 (stereo not given)	none
O=C(CN1C(=O)NC(c2ccc(Cl)cc2)C2=C1COC2=O)Nc1cccc(F)c1 (stereo not given)	NIH3T3 tox 28µM, HEK cytotox 45µM
Cc1ccc(C)c(C(=O)Nc2ccc3c(N4CCCC4)ncnc3c2)c1	NIH3T3 tox inconclusive, HEK cytotox inconclusive
Cc1ccccc1-c1cnc2[nH]cc(CC(=O)Nc3ccccc3)c2c1	hNpr1 antagonist inconclusive, NIH3T3 tox 40µM, HEK cytotox inconclusive
Cc1noc(C)c1S(=O)(=O)N[C@@H]1C[C@H](Cn2cc(-c3cccnc3)nn2)[C@@H](O)[C@H]1O	NIH3T3 tox 22.4µM, HEK cytotox 39.8µM
COCCOc1ccc2c(n1)CCN(C(=O)c1nn(C)c3ccccc13)C2	none
O=C(Cc1c[nH]c2ncc(-c3cccc(OC(F)(F)F)c3)cc12)NCc1cccnc1	hNpr1 antagonist inconclusive, Luciferase inh inconclusive, NIH3T3 tox 44.7µM, HEK cytotox 70.8µM, GPT2 inhibitor inconclusive
Cc1ccc(-c2cccc(CN3CCCC(N[S+](C)(=O)[O-])C3)c2)cc1Cl (stereo not given)	NIH3T3 tox 28.2µM, HEK cytotox 22.4µM (no result: hNpr1 antagonist, Luciferase inh)
O=C(CC1CCCCN(Cc2ccccc2)C1=O)N1CCc2ccccc2C1 (stereo not given)	NIH3T3 tox inconclusive, HEK cytotox 45µM
O=C(NCCc1ccccc1)c1c[nH]c2ncccc12	Luciferase inh 20µM
O=C(Nc1ncc(-c2cccc(F)c2)c2c1OCC2)c1ccc(Cl)cc1	NIH3T3 tox inconclusive, HEK cytotox 100µM
Cc1nc(CN2C[C@H](C(=O)Nc3cccc(Cl)c3)C[C@@H]2c2ccc(F)cc2)cs1	hNpr1 antagonist inconclusive, NIH3T3 tox 50µM, HEK cytotox 50µM
COCC(=O)N1CC(N2C(=O)c3c(c(C)nn3-c3ccccc3)C2C(C)C)C1 (stereo not given)	none (no result: hNpr1 antagonist, Luciferase inh, GPT2 inhibitor)
Oc1ccc(-c2nc(C3CC3)nc3c2CCN(Cc2cccnc2)CC3)cc1	NIH3T3 tox inconclusive
COc1cccc(NC(=O)[C@@H]2C[C@@H](c3cccc(C(F)(F)F)c3)N(C)C2)c1	NIH3T3 tox 79µM, HEK cytotox 100µM
CCN1c2cc(C(=O)NCCC3=CCCCC3)ccc2C(=O)N2CCCCC21 (stereo not given)	NIH3T3 tox inconclusive, HEK cytotox 45µM
